From PubChem BioAssay come the findings set out here.

SMILES strings stand for the structures. Where “and” joins values, the source holds several entries; their conditions need not be identical. Equal values may be shown once. Results filed as inconclusive are left out. The source holds several records for some structures; these can differ, active in one and inactive in another. Calls of active or inactive are those of the source.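 Rule for the calls, unless noted: active = normalized viability below 100% at a tested concentration; inactive = the rest.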

Experiment [1] in a line: viability loss in pontine glioma line – cell-based, SU-DIPG-XXV, MIPE5.0, CellTiter-Glo, qHTS, dose response (AID 1347065; cut-off not given, nearly all actives have AC50 up to about 26 µM;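 note: cells exposed to compound for 48 hours before ATP readout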). The following applies: CellTiter-Glo ATP luminescence. (In ATP-based viability assays light output follows the ATP content of the culture.)
Experiment [2] in a line: SU-DIPG-VI glioma cell viability, MIPE4.0 library, CellTiter-Glo luminescence, qHTS (AID 1347066; cut-off not given, nearly all actives have AC50 up to about 30 µM;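 note: cells exposed to compound for 48 hours before readout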). The conditions noted are these: CellTiter-Glo ATP luminescence.
The nature of experiment [3]: JHH-DIPG-1 glioma cell viability, MIPE5.0 library, CellTiter-Glo luminescence, qHTS (AID 1347067; cut-off not given, nearly all actives have AC50 up to about 26 µM;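 note: cells exposed to compound for 48 hours before readout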). The conditions noted are these: JHH-DIPG-1 glioma viability, CellTiter-Glo ATP luminescence.
Experiment [4] in a line: SU-DIPG-XXV glioma cell viability, MIPE5.0 library, qHTS (AID 1347068; cut-off not given, nearly all actives have IC50 up to about 30 µM;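 for IC50: cells exposed to compound for 48 hours before viability readout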).
The nature of experiment [5]: phospholipid biosynthesis inhibitors in animal cells, primary screen, cell-based, LOPAC library, screen 4 (AID 1347384; call rule not given here). The conditions noted are these: phospholipid biosynthesis inhibition screen, at 10 µM.
Experiment [6] in a line: survival rescue of mitochondrial mutant cells in low glucose, primary screen, MELAS cybrids, Rieske KO mouse fibroblasts, CellTiter-Glo (AID 1508586;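 active = mean z-score across replicates of 1.96 or higher in either the MELAS or the Rieske mutant cell line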;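 note: z relative to plate mean and SD of compound and empty wells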).
For experiment [7], the target named is NAD(+) hydrolase SARM1 (Homo sapiens) (UniProt Q6SZW1). Kind of experiment: SARM1 TIR NADase inhibitors, cell lysate, NAD-Glo luminescence (AID 1508614;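 active = compound whose remaining NAD level is above about 45 nM, limit read from the data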;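 note: higher remaining NAD means stronger inhibition of SARM1 NADase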). The following applies: SAM-TIR HEK293T lysate NADase, at 1 µM, stronger effect = higher value.
NAD(+) hydrolase SARM1 (Homo sapiens), sequence (Q6SZW1 whole entry, looked up, the tested form may be a part): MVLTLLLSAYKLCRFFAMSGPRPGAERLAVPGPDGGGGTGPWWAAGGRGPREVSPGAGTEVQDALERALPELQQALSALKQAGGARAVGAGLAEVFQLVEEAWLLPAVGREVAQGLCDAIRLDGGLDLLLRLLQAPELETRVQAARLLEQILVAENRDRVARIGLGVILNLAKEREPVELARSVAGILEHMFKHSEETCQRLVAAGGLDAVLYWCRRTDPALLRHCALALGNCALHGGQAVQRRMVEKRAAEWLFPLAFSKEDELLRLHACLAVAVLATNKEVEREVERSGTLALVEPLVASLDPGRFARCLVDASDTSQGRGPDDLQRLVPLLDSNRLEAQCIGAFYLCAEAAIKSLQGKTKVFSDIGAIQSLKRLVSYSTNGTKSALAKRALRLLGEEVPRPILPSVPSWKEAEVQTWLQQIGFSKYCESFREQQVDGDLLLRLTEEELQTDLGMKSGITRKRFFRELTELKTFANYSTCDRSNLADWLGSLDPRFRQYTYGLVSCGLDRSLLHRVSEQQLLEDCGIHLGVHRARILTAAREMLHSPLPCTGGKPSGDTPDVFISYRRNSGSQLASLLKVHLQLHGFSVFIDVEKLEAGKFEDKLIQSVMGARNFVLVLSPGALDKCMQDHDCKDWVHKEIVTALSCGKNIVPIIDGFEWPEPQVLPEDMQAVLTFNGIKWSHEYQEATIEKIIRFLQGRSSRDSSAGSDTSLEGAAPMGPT
The target in experiment [8] is Mitogen-activated protein kinase 7 (Homo sapiens) (UniProt Q13164). As to the kind of experiment: ERK5 transactivation activators in reporter cells, primary screen, cell-based, HTS (AID 1508626;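 active = luciferase signal above three times the same-plate solvent-only control wells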;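 note: luciferase driven by Gal4-ERK5 fusion binding five Gal4 sites before minimal TATA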). The conditions noted are these: HeLa Gal4-ERK5 transactivation, 18 h, at 5 µM, stronger effect = higher value.
Mitogen-activated protein kinase 7 (Homo sapiens), sequence (Q13164 whole entry, looked up, the tested form may be a part): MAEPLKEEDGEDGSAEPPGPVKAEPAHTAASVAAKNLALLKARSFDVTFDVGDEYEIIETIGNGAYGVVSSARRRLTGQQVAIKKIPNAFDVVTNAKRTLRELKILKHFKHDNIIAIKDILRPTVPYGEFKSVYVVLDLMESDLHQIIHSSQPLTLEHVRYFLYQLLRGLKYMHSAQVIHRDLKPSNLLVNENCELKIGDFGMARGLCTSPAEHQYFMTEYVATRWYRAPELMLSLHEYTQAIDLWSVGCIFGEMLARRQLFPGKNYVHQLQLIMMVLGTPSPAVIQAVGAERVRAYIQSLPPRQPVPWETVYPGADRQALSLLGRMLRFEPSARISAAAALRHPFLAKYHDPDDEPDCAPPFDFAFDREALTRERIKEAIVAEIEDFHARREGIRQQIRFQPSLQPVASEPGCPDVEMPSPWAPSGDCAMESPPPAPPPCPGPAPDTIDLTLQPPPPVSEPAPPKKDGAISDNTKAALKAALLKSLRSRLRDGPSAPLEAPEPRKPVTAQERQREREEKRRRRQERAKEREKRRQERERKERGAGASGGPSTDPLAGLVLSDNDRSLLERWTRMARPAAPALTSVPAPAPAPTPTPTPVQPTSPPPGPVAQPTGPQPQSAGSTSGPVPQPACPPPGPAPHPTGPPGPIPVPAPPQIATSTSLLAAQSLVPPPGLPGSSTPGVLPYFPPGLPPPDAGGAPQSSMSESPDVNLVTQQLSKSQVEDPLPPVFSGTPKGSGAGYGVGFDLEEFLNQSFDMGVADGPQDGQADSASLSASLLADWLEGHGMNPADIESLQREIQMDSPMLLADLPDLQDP
Experiment [9] is described as follows: viability rescue of complex I mutant cybrids, primary screen, cell-based, galactose medium, ATP luminescence (AID 1645843;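 active = z-score of at least 1.8 in each of two replicates, scored against plate mean and spread of sample wells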;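 note: positive z means more ATP and so rescue of galactose-driven cybrid death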). The conditions noted are these: complex I mutant cybrid cells, 72 h, stronger effect = higher value.
Experiment [10] can be described thus: modifiers of HSF1 nuclear foci, imaging, Selleck Cancer Library (AID 1347162; in the data active = plate-normalised HSF1 focus index below about 0.46). The conditions noted are these: human cells, at 10 µM; SSMD: measured here: HSF1 foci SSMD mean; cell count: measured here: cell number; plate-normalised HSF1 focus index: stronger effect = lower value.
Experiment [11] in a line: ovarian cancer cell viability with rucaparib, profiling panel, oncology-focused library, rucaparib conditional (AID 1508598). The following applies: patient-derived ovarian cancer cells, CellTiter-Glo viability, 144 h, stronger effect = lower value.
Setting [12] is: MELAS cybrid survival, CellTiter-Glo 48 h, stronger effect = higher value.
The mark [13] stands for this setting: Rieske KO mouse fibroblast survival, CellTiter-Glo 72 h.

Regarding `CC(=O)Oc1ccccc1C(=O)O`, the compound was called inactive in [1], in experiment [2], in experiment [3], in experiment [4] and in [5]. Besides, the z-score is -0.282 (inactive) and -0.31 (inactive) and 0.455 (inactive) in [6] (setting [12]); 0.817 and -0.843 and -0.759 in [6] (setting [13]); 0.51 (inactive) and 0.115 (inactive) in experiment [9]. Moreover, the remaining NAD in experiment [7] is 10 nM (inactive). The luciferase signal in experiment [8] is 92 AU (inactive).
For the compound `COc1cccc2c1C(=O)c1c(O)c3c(c(O)c1C2=O)C[C@@](O)(C(=O)CO)C[C@@H]3O[C@H]1C[C@H](N)[C@H](O)[C@H](C)O1`, the AC50 in experiment [1] is 1.18 µM (active); in experiment [2] it was 2.35 µM (active); in experiment [3], 1.05 µM (active). Further, the IC50 in experiment [4] is 7.42 µM (active). This compound also had an SSMD in experiment [10] of -18.3. The compound further returned a cell count in experiment [10] of 7010. For the same compound, in experiment [10], the plate-normalised HSF1 focus index is 0.0593 (active). In addition, the z-score is 0.616 (inactive) and 7.1 (active) in experiment [6] (setting [12]); -1.64 and -0.526 in experiment [6] (setting [13]); -0.63 (inactive) and -2.04 (inactive) in [9]. Besides, the remaining NAD in [7] is 10 nM (inactive). Besides, the luciferase signal in experiment [8] was 32 AU (inactive).
`N[C@@H](Cc1ccc(O)c(O)c1)C(=O)O`: the compound was classed as inactive in experiment [1], in [2], in experiment [3], in [4] and in [5]. Besides, the z-score in experiment [6] (setting [12]) was -0.394 (inactive) and -0.26 (inactive); in [6] (setting [13]), 0.117 and -1.12; in experiment [9], -0.965 (inactive) and -1.59 (inactive). Also, in [7], the remaining NAD is 10 nM (inactive). For the same compound, the luciferase signal in experiment [8] was 72 AU (inactive).
With `Cc1cc2c(C(C)C)c(O)c(O)c(C=O)c2c(O)c1-c1c(C)cc2c(C(C)C)c(O)c(O)c(C=O)c2c1O`, the AC50 in experiment [1] is 7.42 µM (active); in experiment [2], 8.33 µM (active); in experiment [3], 2.95 µM (active). The IC50 in [4] is 23.5 µM (active). This compound also showed an SSMD in [10] of -10.3. The same compound returned a cell count in experiment [10] of 5460. Moreover, in experiment [10], the plate-normalised HSF1 focus index was 0.468 (active). Also, the outcome in [5] was inactive. The viability was 113% (inactive) in [11] (at 0.000305 µM, OCI-C5x cells, with rucaparib 10 µM, 100% = cells with rucaparib alone); 130% (inactive) in experiment [11] (at 0.000305 µM, OCI-C5x cells, without rucaparib); 95.4% (active) in [11] (at 0.000305 µM, OCI-P5x cells, with rucaparib 20 µM, 100% = cells with rucaparib alone); 103% (inactive) in [11] (at 0.000305 µM, OCI-P5x cells, without rucaparib); 115% (inactive) in experiment [11] (at 0.00122 µM, OCI-C5x cells, with rucaparib 10 µM, 100% = cells with rucaparib alone); 120% (inactive) in [11] (at 0.00122 µM, OCI-C5x cells, without rucaparib). The viability in [11] (at 0.00122 µM, OCI-P5x cells, with rucaparib 20 µM, 100% = cells with rucaparib alone) was 95.6% (active); in experiment [11] (at 0.00122 µM, OCI-P5x cells, without rucaparib) it was 104% (inactive); in experiment [11] (at 0.00488 µM, OCI-C5x cells, with rucaparib 10 µM, 100% = cells with rucaparib alone) it was 119% (inactive); in experiment [11] (at 0.00488 µM, OCI-C5x cells, without rucaparib) it was 131% (inactive); in experiment [11] (at 0.00488 µM, OCI-P5x cells, with rucaparib 20 µM, 100% = cells with rucaparib alone), 96.5% (active); in experiment [11] (at 0.00488 µM, OCI-P5x cells, without rucaparib) it was 108% (inactive). The viability in [11] (at 0.0195 µM, OCI-C5x cells, with rucaparib 10 µM, 100% = cells with rucaparib alone) is 113% (inactive); in experiment [11] (at 0.0195 µM, OCI-C5x cells, without rucaparib), 134% (inactive); in experiment [11] (at 0.0195 µM, OCI-P5x cells, with rucaparib 20 µM, 100% = cells with rucaparib alone), 101% (inactive); in [11] (at 0.0195 µM, OCI-P5x cells, without rucaparib) it was 112% (inactive); in experiment [11] (at 0.0781 µM, OCI-C5x cells, with rucaparib 10 µM, 100% = cells with rucaparib alone), 110% (inactive); in experiment [11] (at 0.0781 µM, OCI-C5x cells, without rucaparib), 123% (inactive). Besides, the viability in experiment [11] (at 0.0781 µM, OCI-P5x cells, with rucaparib 20 µM, 100% = cells with rucaparib alone) is 108% (inactive); in experiment [11] (at 0.0781 µM, OCI-P5x cells, without rucaparib) it was 116% (inactive); in [11] (at 0.313 µM, OCI-C5x cells, with rucaparib 10 µM, 100% = cells with rucaparib alone) it was 128% (inactive); in experiment [11] (at 0.313 µM, OCI-C5x cells, without rucaparib), 144% (inactive); in [11] (at 0.313 µM, OCI-P5x cells, with rucaparib 20 µM, 100% = cells with rucaparib alone) it was 107% (inactive); in [11] (at 0.313 µM, OCI-P5x cells, without rucaparib), 113% (inactive). For the same compound, the viability was 110% (inactive) in [11] (at 1.25 µM, OCI-C5x cells, with rucaparib 10 µM, 100% = cells with rucaparib alone); 148% (inactive) in experiment [11] (at 1.25 µM, OCI-C5x cells, without rucaparib); 95.9% (active) in experiment [11] (at 1.25 µM, OCI-P5x cells, with rucaparib 20 µM, 100% = cells with rucaparib alone); 110% (inactive) in [11] (at 1.25 µM, OCI-P5x cells, without rucaparib); 130% (inactive) in [11] (at 5 µM, OCI-C5x cells, with rucaparib 10 µM, 100% = cells with rucaparib alone); 156% (inactive) in experiment [11] (at 5 µM, OCI-C5x cells, without rucaparib). Moreover, the viability was 89.5% (active) in [11] (at 5 µM, OCI-P5x cells, with rucaparib 20 µM, 100% = cells with rucaparib alone) and 106% (inactive) in experiment [11] (at 5 µM, OCI-P5x cells, without rucaparib). The luciferase signal in [8] was 28 AU (inactive). Besides, the z-score in experiment [9] is -1.29 (inactive) and -0.705 (inactive).

For orientation: AC50 means the midpoint of the concentration-response curve, whichever way the signal moves. One may read the IC50 as the midpoint of a concentration-inhibition curve. As a reminder, the viability is a read-out of living cells in per cent, often relative to untreated cells.
